LmPK inhibitor = LmPK (Leishmania mexicana) enzyme inhibition; actives 0.37% (n = 290,000); Q27686; purified LmPK, Kinase-Glo ATP luminescence, 1 h; AID 1721; Potency, µM (doses to about 57.5 µM), for the others: at the top dose activity change, negative = inhibition, most hits filed as inhibitors; also: potency is read from the fitted curve at half-maximal effect; % is scaled to controls: 0 for no effect and ±100 for the full control effect
Target sequence (Q27686 whole entry, looked up): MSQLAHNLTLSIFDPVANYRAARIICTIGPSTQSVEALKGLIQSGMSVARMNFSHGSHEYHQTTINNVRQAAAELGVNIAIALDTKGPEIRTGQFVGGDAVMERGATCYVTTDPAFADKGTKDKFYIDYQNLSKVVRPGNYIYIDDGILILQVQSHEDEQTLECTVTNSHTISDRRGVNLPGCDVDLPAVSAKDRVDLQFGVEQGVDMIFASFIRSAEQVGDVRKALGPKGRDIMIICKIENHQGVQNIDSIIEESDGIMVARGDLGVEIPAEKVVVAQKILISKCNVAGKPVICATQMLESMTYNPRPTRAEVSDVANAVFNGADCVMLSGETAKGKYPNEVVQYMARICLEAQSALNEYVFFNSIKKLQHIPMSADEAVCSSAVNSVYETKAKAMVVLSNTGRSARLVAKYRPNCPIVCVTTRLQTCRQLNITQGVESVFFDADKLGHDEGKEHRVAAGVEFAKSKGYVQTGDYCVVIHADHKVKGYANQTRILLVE
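0.1 nM LmPK, 0.5 mM PEP, 0.1 mM ADP; 50 mM imidazole pH 7.2, 7 mM MgCl2, 50 mM KCl; 1 h RT. Kinase-Glo luminescence readout, normalized to no-enzyme (full inhibition) and uninhibited wells.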
Cycloheximide cs = counter-screen for Shiga toxin inhibitors: cycloheximide protein synthesis inhibition; actives 12% (n = 300,000); cell reporter, cycloheximide protein synthesis inhibition counterscreen; max response, %; AID 2314; in the data active = max response mostly above about 13%, no sharp cut-off; inactive = mostly below about 14%; also: read at 38.3 µM for the half of the compounds with a filed dose; 0% is about no effect
Shiga toxin inh = blocks Shiga toxin action in Vero cells. AID 2315. actives 9.2% (n = 290,000). Vero cells, Shiga toxin protein synthesis inhibition reporter. inhibition, % at 38.7 µM; in the data active = inhibition mostly above about 28%, no sharp cut-off; inactive = mostly below about 43%; also: 0% is about no effect
Pf growth 96h = inhibits malaria parasite growth, 96 h; P. falciparum luciferase reporter growth, 96 h; Potency, µM (series often up to 28.7 µM), inactives show at the highest dose activity change, negative = inhibition, hits mostly inhibitors; actives 6.9% (n = 320,000); also: potency is read from the fitted curve at half-maximal effect; % is scaled to controls: 0 for no effect and ±100 for the full control effect
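Cell-based qHTS: luciferase-tagged P. falciparum in erythrocytes (2% hematocrit, 0.05% parasitemia final) incubated with compounds for 96 hours, 37 C, 5% CO2; luciferase detection reagent then added and luminescence measured.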
Pf growth 48h = P. falciparum growth inhibition at 48 hours (one generation) | P. falciparum luciferase growth in erythrocytes, 48 h | actives 5.9% (n = 310,000) | AID 504832 | Potency, µM (series often up to 28.7 µM), without a hit: top-dose activity change, negative = inhibition, hits mostly inhibitors; also: potency is read from the fitted curve at half-maximal effect; % is scaled to controls: 0 for no effect and ±100 for the full control effect
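Firefly luciferase activity from engineered P. falciparum reports growth; inhibitors lower the luminescent signal. Cultures contained 2% hematocrit erythrocytes at 0.1% final parasitemia.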
* hit, by the source's call; ? = inconclusive; · = no result shown; + = active, no number; [ ] = dose if it differs, or a comment. In the library only some 22% were active in any assay of this set; here they are far more common. Unless noted, calls follow the shape of the dose curve; as a rule, active = well fitted inhibition curve with a large enough effect; inconclusive = small, poorly fitted or top-dose-only effect, or another doubt; inactive = no such curve, though single readings can be large or run the other way.

SMILES	LmPK inhibitor	Cycloheximide cs	Shiga toxin inh	Pf growth 96h	Pf growth 48h
O=C(CN1CCOCC1)N/N=C/c1ccc(-c2ccc(C(=O)O)cc2)o1	4%	7	10	11%	11%
Cn1cccc1C(=O)OCc1ccc(C(C)(C)C)cc1	-1%	32*	98*	83%	128%
Cc1cc(C)c(S(=O)(=O)N2CCCC(C(=O)NC3CCCC3)C2)c(C)c1 (stereo not given)	-5%	-4	-15	20%	-4%
CCOc1ccc(-c2nnc(NC(=O)c3ccc(OCC(C)C)c(OC)c3)o2)cc1	-4%	25*	45	?	0%
S=c1[nH]nc(-c2cc(-c3ccco3)[nH]n2)n1-c1ccccc1Cl	21%	3	7	-19%	0%
Cc1ccc(C(=O)NCCNC(=O)c2ccco2)cn1	8%	-1	-19	-5%	11%
Cc1c(C(=O)NNC(=S)Nc2ccc(S(N)(=O)=O)cc2)oc2ccccc12	0%	-2	-2	?	?
NC(=S)Nc1cccc2cccnc12	4%	4	15	?	7%
CCC1(c2ccc(F)cc2)NC(=O)N(CC(=O)Nc2cc(S(=O)(=O)N(C)C)ccc2Cl)C1=O (stereo not given)	2%	-2	-8	?	?
COc1ccc(-c2nc(N3CCN(S(=O)(=O)c4ccc(F)cc4)CC3)c3ccccc3n2)cc1	·	16	37	·	·
COc1cc(C)nc(N(C)S(=O)(=O)c2ccccc2Cl)n1	-1%	-1	2	-3%	-10%
CN1C(=O)/C(=C/c2ccccc2Cl)Sc2ccc(C(=O)N3CCCC3)cc21	5%	22*	3	40%	?
COc1ccc(Nc2nc(NN)nc(Nc3ccc(OC)cc3)n2)cc1	0%	-2	·	3.3µM*	9.3µM*
CCN(CC)CCNC(=O)COc1ccc(OC)cc1	-2%	-2	5	3%	?
Cc1ccc(/C=C2\SC(N)=NC2=O)s1	0%	15	12	10%	36%
COc1ccc(Cc2cnc(N)s2)cc1	4%	5	24	0%	55%
COP(=O)(OC)C(Nc1ccccc1)c1ccccc1 (stereo not given)	2%	0	-8	17µM*	10%
N#Cc1nc(-c2ccccc2F)oc1NCCc1ccccc1	3%	41*	37	-1%	38%
CCN(CC)CCN(C(=O)c1ccc2c(c1)CCCC2)c1nc2c(C)cccc2s1	-2%	-2	4	?	9.3µM*
Cc1nnc(-c2ccc(N3CCCCCC3)c([N+](=O)[O-])c2)o1	9%	15*	50*	?	-4%
CN(C(=O)Nc1ccccc1)C1CCCc2ccccc21 (stereo not given)	0%	19*	71*	?	-25%
O=C(COC(=O)c1cccnc1)Nc1ccc2c(c1)OCO2	-2%	16	26	0%	-24%
CCC(N=c1cc(-c2ccc(OC)cc2)oc2ccc(C)cc12)C(=O)O (stereo not given)	2%	82*	77*	227%	110%
Cc1cc(Br)c(NC(=O)CN2CCCC2)c(Br)c1	1%	16*	64*	45%	38%
CCCCN(C)C(=O)C1CCN(Cc2ccc(OCc3ccccc3)cc2)CC1	-3%	13	+	-10%	?
SMILES	LmPK inhibitor	Cycloheximide cs	Shiga toxin inh	Pf growth 96h	Pf growth 48h
N#CC(c1ccc(Cl)cc1)c1c(Cl)cc(-n2ncc(=O)[nH]c2=O)cc1Cl (stereo not given)	·	·	·	-6%	?
CC(C)Cn1c(=O)c(CCC(=O)Nc2ccc(N3CCOCC3)cc2)nc2cc(Cl)ccc21	10%	8	4	20%	?
CC1(C)CC(=O)C2=C(C1)c1c(ccc3ccccc13)NC2c1ccc(OCC(=O)O)cc1 (stereo not given)	0%	6	-4	-29%	10µM*
CCN(CC)C(=O)c1ccc(Oc2ccc([N+](=O)[O-])cc2Cl)cc1	0%	7	-12	?	-5%
C#CCOCCOCCOCCNc1nc(N2CCN(C(=O)[C@H]([C@@H](C)CC)n3cc([C@@H](N)CC(C)C)nn3)CC2)nc(N2CCN(C(=O)[C@H]([C@@H](C)CC)n3cc([C@@H](N)CC(C)C)nn3)CC2)n1	3%	2	1	1.9µM*	1.7µM*
O=C(Nc1nc2ccccc2s1)c1ccc(N2CCCCC2)c([N+](=O)[O-])c1	-1%	45*	102*	?	48%
O=C(NC(=S)Nc1cc(S(=O)(=O)N2CCOCC2)ccc1N1CCOCC1)c1ccco1	6%	-2	-7	?	0%
CCOC(=O)c1cccc(NC(=O)CC2Oc3ccccc3NC2=O)c1 (stereo not given)	8%	-2	-15	6%	-8%
COc1ccc(-c2nn(CCC#N)cc2C(=O)Nc2ccccc2)cc1OC	9%	1	16	-12%	72%
COc1cc(C(=O)c2c(C)c(CCC#N)n3ccccc23)cc(OC)c1OC	1%	8	-14	-19%	9.3µM*
O=C(COc1ccc(S(=O)(=O)N2CCCC2)cc1Cl)NC1CCCC1	5%	3	18	·	9.3µM*
O=C(N/N=C/c1ccc(OCCCF)cc1)c1ccc(C(F)(F)F)cc1	0%	-3	10	4%	?
CCC1CCCCN1C(=O)c1ccc(OC2CCN(C(=O)CCOC)CC2)cc1 (stereo not given)	-4%	16*	11	-20%	-25%
COc1cc(/C=N/NC(=O)c2nonc2N)cc(OC)c1OC	-2%	32*	87*	-4%	12%
CCOC(=O)N1CCN(C(=O)CCn2nc(-c3ccc(Cl)cc3)ccc2=O)CC1	-3%	-3	-13	?	-8%
Cc1ccc2c(Cl)c(C(=O)NCC3CCCO3)sc2c1 (stereo not given)	1%	55*	77*	93%	314%
O=C(NN/C(=N/S(=O)(=O)c1ccc(Cl)cc1)c1ccccc1)c1cccc(Cl)c1	-4%	31*	81*	10%	273%
COc1ccc(S(=O)(=O)Nc2ccc3c(c2)OCCO3)cc1OC	3%	23*	65*	0%	4%
O=C(O)c1cccc(N/C(=N\S(=O)(=O)c2ccccc2)c2ccccc2)c1	0%	-3	-6	8%	16%
COc1cc(C)ccc1OCc1cc(C(=O)N(C)CCCN2CCOCC2)no1	0%	55*	96*	?	2%

Bioassay records: PubChem, National Center for Advancing Translational Sciences (NCATS)
